Experimental findings from PubChem BioAssay (NCATS) are described below.

Assay [1] is described as follows: AP1 Signaling Pathway (AID 357).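 Further: ME-180 reporter cells stimulated with EGF at its EC50 level; on the % scale 0 is the no-effect control and ±100 the full control effect.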 A digest of the protocol:
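Modulation of EGF-driven AP-1 transcription was assessed with a beta-lactamase reporter in ME-180 cells. Compound and EC50 EGF were co-incubated 5 hours at 37 °C before 2.5-hour CCF4 loading at room temperature and dual-emission reading.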

A short description of assay [2]: Stat Signaling Pathway (AID 446).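 Further: ME-180 cervical cancer cells given 40 pM IL-6 alongside compound; SIE-controlled beta-lactamase reporter measured as 460/530 nm FRET emission ratio; on the % scale 0 is the no-effect control and ±100 the full control effect.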 A digest of the protocol:
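Compound effects on IL-6-induced STAT reporter activity were measured in ME-180 cells. After overnight culture, cells were co-treated with 40 pM IL-6 for 5 hrs before beta-lactamase substrate loading at room temperature.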

The target of assay [3] is Glucocorticoid receptor (Homo sapiens) (UniProt P04150). The experiment in a line: GR-EFC Redistribution (AID 451; calls by dose curve; further: potency means the concentration at half of the fitted maximal effect). Particulars: CHO-K1 GR-EFC translocation, beta-gal luminescence, 2 h. A digest of the protocol: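 CHO-K1 cells stably expressing nuclear-localized β-gal enzyme acceptor and GR fused C-terminally to the enzyme donor fragment; ligand-driven nuclear translocation restores β-gal by complementation. Compounds titrated up to 46 uM final, 2 h at 37 °C; luminescence read.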

For assay [4], the target named is Mitogen-activated protein kinase 10 (Mus musculus) (UniProt Q61831). Description: JNK3 AlphaScreen Assay (AID 530).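 Further: kinase came from lysate of stimulated human HepG2 cells; signal reports phosphorylation of biotinylated GST-cJun 1-79 at Ser73 with 10 µM ATP; on the % scale 0 is the no-effect control and ±100 the full control effect.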 Summed up:
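Biotinylated GST-cJun(1-79) served as substrate for JNK3 in HepG2 lysates stimulated with IL-1beta and TNF-alpha. ATP was 10 uM final, pH 7.6. Ser73 phosphorylation was quantified by AlphaScreen (680 nm excitation).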
On the technique in general: In Alpha technology, singlet oxygen from a donor bead excites a nearby acceptor bead.

Assay [5] deals with 3',5'-cyclic-AMP phosphodiesterase 4B (Homo sapiens) (UniProt Q07343). Description: qHTS Assay for Inhibitors of PDE-IV (AID 607; active means well fitted activation curve with a large enough effect in the main read-out, with a control signal flat, not every such curve was filed as active; further: % of control where 0% means no effect). A digest of the protocol: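 ACTOne HEK293 cells carry a modified cAMP-gated CNG channel and express endogenous PDE4; plated 1000 cells/well, compounds up to 22.9 uM final. Membrane-potential dye fluorescence (ex 535/em 590) was read; parental cells received 10 uM forskolin + 100 uM RO 20-1724.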
For orientation: Quantitative high-throughput screening tests each substance at several concentrations.

The nature of assay [6]: qHTS Assay for Lipid Storage Modulators (AID 1519; calls by dose curve). As to conditions: Drosophila S3 cells, BODIPY lipid droplet/cell ratio, laser cytometry, cells loaded with oleic acid. Summed up: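 Cells seeded at 5,000 per well were treated with compounds over a concentration series and loaded with oleic acid (400 uM, as added). Lipid droplet fluorescence (488 nm excitation, 500-530 nm channel) was read by laser-scanning cytometry and normalized to 20 uM Triacsin C.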

Assay [7] deals with Ubiquitin carboxyl-terminal hydrolase 1 (Homo sapiens) (UniProt O94782). The experiment in a line: Inhibitors of USP1/UAF1: Pilot qHTS (AID 504865; active means well fitted inhibition curve with a large enough effect;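 further: rhodamine fluorescence freed from ubiquitin-rhodamine substrate followed over time; top concentration of the series differs between compounds; on the % scale 0 is the no-effect control and ±100 the full control effect; nearly all actives have a fitted effect of over 35% in size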). Summed up:
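USP1/UAF1 complex (1nM) preincubated with compound 15 min at room temperature, then Ub-Rho substrate (150nM final) added. Fluorescence read kinetically at 480/540 nm, 6 reads every 60 seconds. Buffer: 50mM HEPES pH 7.8, 0.5mM EDTA, 0.1 mg/ml BSA, 1mM TCEP, 0.01% Tween-20.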

The nature of assay [8]: NFAT Signaling Pathway (AID 444).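 Further: carbachol stimulus at about its EC50 of 1 µM final; on the % scale 0 is the no-effect control and ±100 the full control effect.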 As to conditions: Jurkat NFAT-bla M1, carbachol, beta-lactamase ratio, 5 h; at 17.2 µM (top of the series). Summed up:
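Jurkat cells carrying an NFAT-driven β-lactamase reporter and co-transfected muscarinic M1 receptor were treated with compound plus carbachol (1 uM final, an EC50 level) for 5 h at 37 °C. CCF4 loading followed for 1 h at RT; 460/530 nm ratio gave %activity.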

Assay [9] concerns the target Glucocorticoid receptor (Homo sapiens) (UniProt P04150). The experiment in a line: GR-GFP Redistribution (AID 450;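 active means compounds whose dose series gives a full or clear partial fitted curve of increased nuclear translocation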; further: potency means the concentration at half of the fitted maximal effect). As to conditions: U2OS GR-GFP nuclear translocation, laser cytometry, 2 h.
The target of assay [10] is Luciferin 4-monooxygenase (Photinus pyralis) (UniProt P08659). The experiment in a line: Biochemical firefly luciferase enzyme assay for NPC (AID 624030; active means well fitted inhibition curve with a large enough effect;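 further: purified P. pyralis luciferase at 10 nM with luciferin and ATP substrate; 0% = DMSO and -100% = full luciferase inhibition by PTC124 control; nearly all actives have a fitted effect of over 70% in size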). A digest of the protocol: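 Counter-screen for direct inhibition of the luciferase enzyme by approved-drug library compounds, run at 10 nM enzyme in 50 mM Tris acetate (final). Luminescence was read within 5 min of enzyme-buffer addition and normalized to PTC124 versus DMSO (0%).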

Assay [11] in a line: qHTS profiling for inhibitors of Plasmodium falciparum proliferation (AID 504749; active means well fitted inhibition curve with a large enough effect;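 further: 0% = DMSO vehicle and full inhibition = artemisinin control; nearly all actives have a fitted effect of over 60% in size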). Particulars: P. falciparum in erythrocytes, SYBR Green DNA, 72 h, at 28.7 µM (top of the series). A digest of the protocol:
(§1)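 Fluorescence of SYBR Green-bound parasite DNA, read at 485/535 nm, served as the growth measure. Infected erythrocytes were cultured with compound 72 h; artemisinin (0.29 uM) and DMSO wells defined the normalization range.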

For the next assay, the system named is 3D7. The assay is described as above. Particulars: P. falciparum in erythrocytes, SYBR Green DNA, 72 h; series mostly up to 28.7 µM. Summed up: as §1
A further assay concerns C2A. The description is as above. As to conditions: P. falciparum in erythrocytes, SYBR Green DNA, 72 h; series mostly up to 28.7 µM. Summed up:
as §1

The test system of another assay is CP211. The assay is described as above. Particulars: P. falciparum in erythrocytes, SYBR Green DNA, 72 h; series mostly up to 28.7 µM. Summed up: as §1
The test system of a further assay is CP217. Described as above. As to conditions: P. falciparum in erythrocytes, SYBR Green DNA, 72 h; series mostly up to 28.7 µM. Summed up:
as §1

Another assay relates to CP252. Described as above. Particulars: P. falciparum in erythrocytes, SYBR Green DNA, 72 h; series mostly up to 12.8 µM. Summed up:
as §1

For a further assay, the system named is CP262. The description is as above. Particulars: P. falciparum in erythrocytes, SYBR Green DNA, 72 h; series mostly up to 28.7 µM. A digest of the protocol:
as §1

In another assay the test system is CP286. Described as above. As to conditions: P. falciparum in erythrocytes, SYBR Green DNA, 72 h; series mostly up to 28.7 µM. A digest of the protocol: as §1
The test system of a further assay is ECU. The description is as above. Particulars: P. falciparum in erythrocytes, SYBR Green DNA, 72 h; series mostly up to 28.7 µM. A digest of the protocol:
as §1

Assay [12] deals with Cytochrome P450 1A2 (Homo sapiens) (UniProt P05177). Description: p450-cyp1a2 (AID 410; calls by dose curve;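 further: -100% = full effect of reference inhibitor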). Summed up: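 20nM CYP1A2, 100uM Luciferin-ME (=Km), 100mM KPO4; cpd 10 min RT; +NADPH regen, 60 min RT; stop/detect 20 min; luminescence. Normalized to furafylline 57 uM = full inhibition.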
Setting [13] is: measured here: cell count channel max response.
Setting [14] is: measured here: lipid channel max response.

Where “and” joins values, the source holds several entries; their conditions need not be identical. Equal entries are not always repeated. Results filed as inconclusive are left out. Calls of active or inactive are those of the source. Unless noted, the call rests on the fitted dose curve; in most records, active means well fitted curve in either direction with a large enough effect (not every such curve was filed as active); inconclusive means small, poorly fitted or top-dose-only effect, or another doubt; inactive means flat fitted curve, though single readings scatter.

Chain of Glucocorticoid receptor (Homo sapiens) (P04150 whole entry, looked up, the tested form may be a part): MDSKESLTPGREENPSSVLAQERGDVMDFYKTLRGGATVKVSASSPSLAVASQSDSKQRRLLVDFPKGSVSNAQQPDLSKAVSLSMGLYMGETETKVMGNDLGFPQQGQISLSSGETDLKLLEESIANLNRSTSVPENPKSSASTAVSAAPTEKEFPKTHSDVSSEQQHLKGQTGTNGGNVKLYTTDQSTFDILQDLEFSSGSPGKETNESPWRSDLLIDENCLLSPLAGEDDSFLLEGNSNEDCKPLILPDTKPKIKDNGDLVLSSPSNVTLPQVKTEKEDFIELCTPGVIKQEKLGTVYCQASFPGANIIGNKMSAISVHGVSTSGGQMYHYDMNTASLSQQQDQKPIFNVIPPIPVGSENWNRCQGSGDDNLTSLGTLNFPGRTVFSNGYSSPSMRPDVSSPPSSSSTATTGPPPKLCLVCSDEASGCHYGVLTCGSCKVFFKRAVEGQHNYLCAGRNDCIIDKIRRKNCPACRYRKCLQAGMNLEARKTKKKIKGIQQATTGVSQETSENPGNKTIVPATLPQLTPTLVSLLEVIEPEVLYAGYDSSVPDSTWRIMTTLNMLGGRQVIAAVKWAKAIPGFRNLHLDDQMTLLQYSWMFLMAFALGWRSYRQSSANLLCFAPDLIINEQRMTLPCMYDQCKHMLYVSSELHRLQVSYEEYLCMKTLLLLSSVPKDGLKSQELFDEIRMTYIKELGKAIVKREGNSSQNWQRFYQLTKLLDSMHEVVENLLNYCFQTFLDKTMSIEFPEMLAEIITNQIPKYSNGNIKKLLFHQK
Chain of Ubiquitin carboxyl-terminal hydrolase 1 (Homo sapiens) (O94782 whole entry, looked up): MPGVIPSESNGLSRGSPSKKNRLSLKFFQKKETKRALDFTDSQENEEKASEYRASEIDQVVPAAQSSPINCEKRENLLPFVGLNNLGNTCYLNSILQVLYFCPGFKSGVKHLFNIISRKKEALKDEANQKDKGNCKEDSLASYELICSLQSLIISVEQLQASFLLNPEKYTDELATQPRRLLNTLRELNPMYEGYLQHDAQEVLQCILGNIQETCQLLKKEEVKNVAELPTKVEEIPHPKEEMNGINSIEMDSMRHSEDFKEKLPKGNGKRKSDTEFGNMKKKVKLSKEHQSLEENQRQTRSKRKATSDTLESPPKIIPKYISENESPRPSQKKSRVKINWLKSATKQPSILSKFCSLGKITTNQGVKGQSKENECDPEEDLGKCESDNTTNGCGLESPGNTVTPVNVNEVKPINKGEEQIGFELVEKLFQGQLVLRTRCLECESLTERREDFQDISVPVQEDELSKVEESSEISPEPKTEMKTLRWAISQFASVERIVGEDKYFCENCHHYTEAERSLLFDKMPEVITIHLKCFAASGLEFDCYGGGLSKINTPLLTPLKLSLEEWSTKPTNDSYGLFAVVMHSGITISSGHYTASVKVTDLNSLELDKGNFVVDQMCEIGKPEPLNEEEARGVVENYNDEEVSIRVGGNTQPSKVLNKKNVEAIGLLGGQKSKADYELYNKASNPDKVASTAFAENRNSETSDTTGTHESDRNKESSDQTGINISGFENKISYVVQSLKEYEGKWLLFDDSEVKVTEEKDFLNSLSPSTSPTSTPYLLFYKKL
Chain of 3',5'-cyclic-AMP phosphodiesterase 4B (Homo sapiens) (Q07343 whole entry, looked up): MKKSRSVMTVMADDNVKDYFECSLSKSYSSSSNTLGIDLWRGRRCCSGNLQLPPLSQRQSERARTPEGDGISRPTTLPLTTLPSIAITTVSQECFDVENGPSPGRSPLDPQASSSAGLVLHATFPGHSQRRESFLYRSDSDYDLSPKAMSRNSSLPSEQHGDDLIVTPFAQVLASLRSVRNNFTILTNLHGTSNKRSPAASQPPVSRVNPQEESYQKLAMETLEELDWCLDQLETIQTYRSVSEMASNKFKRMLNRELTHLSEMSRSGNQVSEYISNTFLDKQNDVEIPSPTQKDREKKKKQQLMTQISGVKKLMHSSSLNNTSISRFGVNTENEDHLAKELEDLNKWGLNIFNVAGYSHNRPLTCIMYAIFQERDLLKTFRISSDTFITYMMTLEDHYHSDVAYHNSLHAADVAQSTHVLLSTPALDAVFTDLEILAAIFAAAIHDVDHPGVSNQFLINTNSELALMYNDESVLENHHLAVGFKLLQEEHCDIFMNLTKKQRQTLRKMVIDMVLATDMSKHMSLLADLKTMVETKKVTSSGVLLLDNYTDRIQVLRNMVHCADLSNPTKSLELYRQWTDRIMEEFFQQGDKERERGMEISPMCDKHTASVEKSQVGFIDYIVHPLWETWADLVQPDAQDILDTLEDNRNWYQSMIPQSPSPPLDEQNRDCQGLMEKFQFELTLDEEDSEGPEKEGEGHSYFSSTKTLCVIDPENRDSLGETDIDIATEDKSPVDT
Chain of Luciferin 4-monooxygenase (Photinus pyralis) (P08659 whole entry, looked up): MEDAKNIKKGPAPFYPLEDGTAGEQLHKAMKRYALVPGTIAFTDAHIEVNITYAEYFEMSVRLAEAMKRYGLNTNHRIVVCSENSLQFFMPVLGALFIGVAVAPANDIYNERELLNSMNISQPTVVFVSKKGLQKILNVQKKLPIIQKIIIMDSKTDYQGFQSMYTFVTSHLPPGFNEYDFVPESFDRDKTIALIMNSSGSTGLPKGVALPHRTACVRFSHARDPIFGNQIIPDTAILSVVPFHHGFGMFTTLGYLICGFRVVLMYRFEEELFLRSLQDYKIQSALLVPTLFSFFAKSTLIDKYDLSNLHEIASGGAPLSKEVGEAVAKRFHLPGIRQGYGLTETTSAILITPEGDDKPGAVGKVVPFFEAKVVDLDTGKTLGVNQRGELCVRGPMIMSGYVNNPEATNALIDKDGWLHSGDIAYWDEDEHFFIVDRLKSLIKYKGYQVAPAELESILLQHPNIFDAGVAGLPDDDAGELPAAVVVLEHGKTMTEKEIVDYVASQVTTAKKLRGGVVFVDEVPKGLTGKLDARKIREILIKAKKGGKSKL
Chain of Cytochrome P450 1A2 (Homo sapiens) (P05177 whole entry, looked up): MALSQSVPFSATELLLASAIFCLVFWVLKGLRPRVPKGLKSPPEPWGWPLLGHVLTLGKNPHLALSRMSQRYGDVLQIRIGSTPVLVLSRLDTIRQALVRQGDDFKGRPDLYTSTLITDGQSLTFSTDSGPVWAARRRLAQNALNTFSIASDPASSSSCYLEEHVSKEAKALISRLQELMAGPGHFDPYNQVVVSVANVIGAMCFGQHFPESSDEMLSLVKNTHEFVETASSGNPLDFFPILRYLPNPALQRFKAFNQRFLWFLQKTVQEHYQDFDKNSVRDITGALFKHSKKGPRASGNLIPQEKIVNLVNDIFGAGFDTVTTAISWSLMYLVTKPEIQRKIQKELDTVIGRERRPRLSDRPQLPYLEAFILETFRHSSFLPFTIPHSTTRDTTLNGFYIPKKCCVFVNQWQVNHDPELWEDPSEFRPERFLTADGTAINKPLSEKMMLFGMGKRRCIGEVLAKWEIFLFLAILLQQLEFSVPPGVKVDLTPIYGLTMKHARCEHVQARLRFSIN

Take `O=C(NCNC(=O)N[C@H]1C(=O)NC(=O)N1CO)N[C@H]1C(=O)NC(=O)N1CO`: the outcome in assay [1], in assay [2] and in assay [4] was inactive. In [3], the Potency is > 20.6 µM (inactive). Besides, the Potency result in assay [5] and in assay [7] was “inactive” each time. Further, the activity change, negative = inhibition in assay [6] (at 25.7 µM (top of the series)) is -1.29% (inactive). In addition, the max response is -9.3% in [6] (setting [13]) and -8.35% in assay [6] (setting [14]).
Regarding `c1ccc2c(c1)[nH]c1cnccc12`, the outcome in [1] was inactive. In addition, the activity change, negative = inhibition in [8] is 25.7% (inactive); in [6] (at 57.5 µM (top of the series)), 0.155% (inactive). The max response in [6] (setting [13]) was -9.28%; in assay [6] (setting [14]) it was -6.47%.
For the compound `O=C1C=C2C=C[C@H]3C[C@@]2(O1)[C@H]1CCCCN31`, the result in assay [2] and in assay [4] was inactive. Also, the Potency in assay [9] was > 20.6 µM (inactive) and > 46 µM (inactive); in assay [3], > 20.6 µM (inactive) and > 46 µM (inactive). For the same compound, the Potency entry in assay [5] and in assay [7] was “inactive” in each case. In addition, the activity change, negative = inhibition in assay [6] (at 25.7 µM (top of the series)) is -1.11% (inactive). Moreover, the max response in assay [6] (setting [13]) was -16.7%; in assay [6] (setting [14]), -17.3%.
For the compound `C[C@H](NC(C)(C)C)C(=O)c1cccc(Cl)c1`, the outcome in assay [1], in [2] and in assay [4] was inactive. The Potency was > 46 µM (inactive) and > 20.6 µM (inactive) in assay [9]; > 46 µM (inactive) and > 20.6 µM (inactive) in [3]. Also, the Potency entry (in assay [5]; in assay [7]; in [10]; in the assay on 3D7; with C2A; with CP211) was “inactive” in each case. Further, the Potency result in the assay with CP217, in the assay on CP252, with CP262, in the assay on CP286 and with ECU was “inactive” throughout. In assay [6] (at 25.7 µM (top of the series)), the activity change, negative = inhibition is -1.98% (inactive). Also, the max response in assay [6] (setting [13]) was -0.478%; in [6] (setting [14]), -2.37%. Also, the activity, negative = inhibition was 3.13% (inactive) in assay [11] (parasite line A) and 0.713% (inactive) in [11] (parasite line B).
On to `C[C@H]1CC[C@@]2(NC1)O[C@@H]1C[C@H]3[C@@H]4CC=C5C[C@@H](O)CC[C@]5(C)[C@@H]4CC[C@]3(C)[C@@H]1[C@@H]2C`, for which the activity change, negative = inhibition in assay [8] was 7.82% (inactive); in assay [6] (at 25.7 µM (top of the series)), -1.61% (inactive). The call in [2] and in assay [4] was inactive. In addition, the Potency in assay [3] was > 20.6 µM (inactive). Further, the Potency entry in assay [5] and in assay [7] was “inactive” throughout. Further, the max response in assay [6] (setting [13]) is 0.522%; in assay [6] (setting [14]) it was -7.85%.
For the compound `CC(=O)[C@@H]1CC[C@H]2[C@H]3CC[C@H]4C[C@@H](O)CC[C@]4(C)[C@@H]3C(=O)C[C@@]12C`, the outcome in [1], in assay [2] and in assay [4] was inactive. The activity change, negative = inhibition is -7.61% (inactive) in [8] and -4.19% (inactive) in [6] (at 25.7 µM (top of the series)). Further, the Potency result in assay [5] and in assay [7] was “inactive” in each case. Also, the max response is -12.1% in [6] (setting [13]) and -15.2% in assay [6] (setting [14]).
Take `O=C1C(Cl)=C(Cl)C(=O)C(Cl)=C1Cl`: the outcome in assay [4] was inactive. In assay [6] (at 57.5 µM (top of the series)), the activity change, negative = inhibition is -9.83% (inactive). The max response in assay [6] (setting [13]) is -3.14%; in assay [6] (setting [14]), -11.5%.
As to `C[C@@]12CC[C@H](O)C[C@@H]1CC[C@H]1[C@H]2CC[C@@]2(C)[C@@H](C3=CC(=O)OC3)CC[C@]12O`, the Potency result in assay [12] and in assay [7] was “inactive” in each case. Further, the result in [2] and in [4] was inactive. For the same compound, the Potency in assay [9] and in assay [3] was > 20.6 µM (inactive) each time. The activity change, negative = inhibition in assay [6] (at 25.7 µM (top of the series)) is -3.39% (inactive). For the same compound, the max response in assay [6] (setting [13]) was -2.15%; in [6] (setting [14]), -7.35%.
Consider `CCN(CC)C(=O)N[C@@H]1C[C@H]2c3cccc4[nH]cc(c34)C[C@@H]2N(C)C1`, for which the compound was called inactive in assay [1], in assay [2] and in assay [4]. Besides, the activity change, negative = inhibition is 3.13% (inactive) and -9.31% (inactive) in assay [8]; 2.1% (inactive) and 1.29% (inactive) in assay [6] (at 25.7 µM (top of the series)). The Potency result in [5] and in assay [7] was “inactive” in each case. Further, the max response is -3.13% and -3.55% in assay [6] (setting [13]); -0.685% and -2.23% in assay [6] (setting [14]).
